Experimental data published in PubChem BioAssay (NCATS).
Results filed as inconclusive are left out. Where a call stands in place of a potency, no number is given. Calls of active or inactive are those of the source. The call rests on the fitted dose curve; in most records, active means well fitted cell-killing curve with a large enough effect; inconclusive means small, poorly fitted or top-dose-only effect, or effect the other way; inactive means flat fitted curve, though single readings scatter.

Columns and labels:
[1] = system: Tov-21-G; assay: Primary qHTS to identify gynecologic anti-cancer compounds using libraries of approved drugs and bioactive compounds (AID 1345084); settings: Gynecologic cancer cell panel viability, ATPlite luminescence, 48 h; series mostly up to 57.5 µM; further: nearly all actives have a fitted effect of over 55% in size
In short: (§1)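 Cytotoxicity screen measuring ATP content by luciferase luminescence. Each compound is applied at five concentrations for 48 h at 37 C with 5% CO2.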

[2] = system: Tov112D; assay: as above; settings: Gynecologic cancer cell panel viability, ATPlite luminescence, 48 h; series mostly up to 57.5 µM
In short: as §1
Potency means the concentration at half of the fitted maximal effect.

How did the Potency [1] turn out when `O=C(NNc1nc2cc(F)ccc2n2cccc12)c1cnccn1` was run?
The Potency was 8.91 µM (active).

What about the Potency [2] of the same compound?
Its Potency is 6.31 µM (active).

`O=C(NCCN1CCC(n2c(=O)[nH]c3ccccc32)CC1)c1ccc2ccccc2c1` was tested. Which Potency [1] did it give?
The Potency was “inactive”.

And the Potency [2]?
Its Potency is “inactive”.

With `C=C(C(=O)OC)[C@@H]1CC=C2C=CC(=O)[C@H](C)[C@@]2(C)C1` as the compound, how does the Potency [1] read?
Its Potency is “inactive”.

And the Potency [2]?
Its Potency is “inactive”.

Which Potency [1] does the source give for `COc1cc(OC)c2c(=O)[nH]c(-c3cc(C)c(OCCO)c(C)c3)nc2c1` here?
The Potency was “inactive”.

And the Potency [2]?
The Potency was “inactive”.

With `Cn1ccc(NC(=O)c2cc(Oc3ccc(C(=O)N4CCC4)c(F)c3)c3c(c2)OC(C)(C)C3)n1` as the compound, how does the Potency [1] read?
Its Potency is “inactive”.

And the Potency [2]?
Its Potency is “inactive”.

How did the Potency [1] turn out when `CCC/C=C/C=C/C1CC(O)C2(O)C(=O)OCC12` (stereo unspecified) was run?
Its Potency is “inactive”.

And the Potency [2]?
Its Potency is “inactive”.

How did the Potency [1] turn out when `COC(=O)c1ccnc(-c2cc(C(=O)Nc3ccc(C4(N)CC4)cc3)ccn2)c1` was run?
The Potency was “inactive”.

What about the Potency [2] of the same compound?
The Potency was “inactive”.

`CCCC(=O)C1(c2ccccc2)CCN(C(=O)[C@@H](Cc2ccc(OC)cc2)NC(=O)[C@@H](N)Cc2cncn2C)CC1` was tested. Which Potency [1] did it give?
The Potency was “inactive”.

And the Potency [2]?
Its Potency is “inactive”.

`Cn1c(SCC(=O)N2CCC[C@H]2C(=O)Nc2ccccc2-c2ccccc2)nc2ccccc21` was tested. Which Potency [1] did it give?
The Potency was “inactive”.

What about the Potency [2] of the same compound?
Its Potency is “inactive”.

How did the Potency [1] turn out when `C/C=C\NC(=O)C1NC(=O)C(CC(N)=O)NC(=O)C(NC(=O)C(=O)C(C)CC)Cc2ccc(O)c(c2)-c2cccc3c2NC(=O)C3(O)C1O` (stereo unspecified) was run?
Its Potency is 4.47 µM (active).

And the Potency [2]?
The Potency was “inactive”.

Which results are given for `Fc1ccc(N2CCN(CCC3OCCc4ccccc43)CC2)cc1` (stereo unspecified)?
Potency [1]: inactive; Potency [2]: inactive

With `COc1ccc([C@H](Cc2ccncc2)c2ccccc2)cc1OC1CCCC1` as the compound, how does the Potency [1] read?
The Potency was “inactive”.

And the Potency [2]?
Its Potency is “inactive”.

With `CC(C)=CCC/C(C)=C/COCC1OC(n2ccc(=O)[nH]c2=O)C(O)C1O` (stereo unspecified) as the compound, how does the Potency [1] read?
Its Potency is “inactive”.

And the Potency [2]?
Its Potency is “inactive”.
